In PubChem BioAssay AID602358 (National Center for Advancing Translational Sciences (NCATS), 2012) one finds Potency data, which are given here for 40 molecules.

SMILES strings stand for the structures. Results filed as inconclusive are left out. Calls of active or inactive are those of the source. Calls come from the whole dose curve; as a rule, active = well fitted inhibition curve with a large enough effect; inconclusive = small, poorly fitted or top-dose-only effect; inactive = flat fitted curve, though single readings scatter.

Sequence of Luciferin 4-monooxygenase (Photinus pyralis) (P08659 whole entry, looked up): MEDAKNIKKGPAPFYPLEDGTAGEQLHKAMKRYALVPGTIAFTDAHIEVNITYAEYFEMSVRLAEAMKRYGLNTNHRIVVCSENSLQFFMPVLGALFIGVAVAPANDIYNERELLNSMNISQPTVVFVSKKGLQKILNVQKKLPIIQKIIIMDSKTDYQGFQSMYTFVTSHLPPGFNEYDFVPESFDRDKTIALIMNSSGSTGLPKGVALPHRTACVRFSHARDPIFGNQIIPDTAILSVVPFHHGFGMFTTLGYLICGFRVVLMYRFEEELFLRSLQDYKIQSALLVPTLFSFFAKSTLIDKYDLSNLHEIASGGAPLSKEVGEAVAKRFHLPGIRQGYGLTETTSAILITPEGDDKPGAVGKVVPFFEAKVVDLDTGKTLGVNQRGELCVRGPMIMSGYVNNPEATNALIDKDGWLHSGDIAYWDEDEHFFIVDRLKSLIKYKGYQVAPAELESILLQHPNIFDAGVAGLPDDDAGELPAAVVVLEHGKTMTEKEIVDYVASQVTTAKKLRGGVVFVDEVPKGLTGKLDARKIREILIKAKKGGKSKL

For the test, the target named is Luciferin 4-monooxygenase (Photinus pyralis) (UniProt P08659). Kind of test: FLuc inhibitory activity for the follow-up compounds in a biochemical assay with Km concentrations of substrate and 500microM CoASH. To be noted: purified FLuc, Km substrates + 500 uM CoASH, luminescence; series mostly up to 57.5 µM. From the text:
NCGC Assay Overview: Firefly (Photinus pyralis) luciferase is one of the most commonly used transcriptional reporters. It is considered one of the more dynamically responsive reporters - that is, responsive to changes in reporter transcription - as it requires no post-translational modifications and is enzymatically active directly after protein synthesis (Wood, 1998). With no endogenous expression in mammalian cells and without the requirement of external excitation, it offers very little background signal, thus generally providing excellent signal to background for most assays. Previous profiling work to determine the prevalence of compounds that affect FLuc enzymatic activity (PubChem AID 411) identified that ~3% of the MLSMR library (then at ~72K) inhibited FLuc. […] Of the compounds identified in this profile that inhibited FLuc, 151 compounds were selected for further analysis, in an effort to better understand their mode of inhibiting FLuc. The assay described here was to determine the activity of the compounds in an FLuc assay that contained KM concentrations of substrates and 500uM CoASH.
NCGC Assay Protocol Summary: Reagents: 50mM Tris acetate, pH 7.5; 10mM Mg acetate; 10uM D-luciferin (Sigma #L9504); 10uM ATP; 0.01% Tween-20; 0.05% BSA; 10nM P. pyralis luciferase (Sigma #L9506); 500 uM CoASH Control compounds used were two known firefly luciferase inhibitors (3-(5-(3-chlorophenyl)-1,2,4-oxadiazol-3-yl)benzoic acid and 5-(2-fluorophenyl)-3-phenyl-1,2,4-oxadiazole), and DMSO. Three microliters containing firefly luciferase substrates in buffer (final concentrations: 50mM Tris acetate, pH 7.5, 10mM Mg acetate, 0.01% Tween-20, 0.05% BSA, 10uM D-luciferin, 10uM ATP, and 500 uM CoASH) are dispensed into each well of a Greiner white, solid-bottom 1536-well format plate using a flying reagent dispenser (FRD). These assay plates were then treated with 23nL of compound or DMSO using a Kalypsys pin tool, which allows for delivery of a 12-point intraplate titration of each compound to the assay plate (quantitative HTS), with a final compound concentrations ranging from approximately ~60uM to 0.3nM. One microliter of firefly luciferase in 500mM Tris-acetate buffer was then delivered by FRD to each well for a final enzyme concentration of 10nM. Luciferase activity was then measured using a ViewLux CCD imager (PerkinElmer), with an average exposure time of 2-30 seconds (2X binning, medium/high gain).
As for `Cc1ccc(C(=O)Nc2ccc(C(=O)O)cc2)cc1S(=O)(=O)Nc1ccccc1`, the Potency result was “inactive”.

With `Cc1ccc2nc(-c3ccc(N)cc3)sc2c1`, the Potency was 0.0326 µM (active).

Consider `O=C(Nc1ccccc1C(=O)O)c1ccc(NC(=O)C2CCCO2)cc1` (stereo not given), for which the Potency was 5.8 µM (active).

`CN(C)c1cccc(C(=O)Nc2ccc(-c3nc4ccccc4s3)cc2)c1`: the Potency was 1.46 µM (active).

`O=C(O)c1cccc(NC(=O)c2ccccc2NC(=O)c2ccccc2F)c1`: the Potency was 18.3 µM (active).

In the case of `Cc1ccc(C(=O)Nc2cccc(C(=O)O)c2)cc1S(=O)(=O)N1CCCC1`, the Potency is 5.17 µM (active).

On to `CCOc1ccc2nc(NC(=O)c3ccccc3)sc2c1`, for which the Potency was 0.206 µM (active).

As to `COc1ccc(C(=O)Nc2ccccc2-c2nc3ccccc3s2)c(OC)c1`, the Potency entry was “inactive”.

For the molecule `O=C(Nc1ccccc1C(=O)O)c1cc(S(=O)(=O)NCc2ccccc2)ccc1Cl`, the Potency entry is “inactive”.

As to `COc1ccc2nc(NC(=O)c3ccc([N+](=O)[O-])o3)sc2c1`, the Potency was 1.16 µM (active).

Turning to `COc1ccc2nc(NC(=O)Cc3cccs3)sc2c1`, the Potency is 5.8 µM (active).

Turning to `Cc1ccc(S(=O)(=O)N2CCOCC2)cc1C(=O)Nc1ccccc1C(=O)O`, the Potency result is “inactive”.

Take `CCOc1ccc2nc(NC(=O)c3cccnc3)sc2c1`: the Potency is 1.3 µM (active).

With `CCOc1ccc(C(=O)Nc2cccc(C(=O)O)c2)cc1Cl`, the Potency is 0.919 µM (active).

Turning to `CCOc1ccc2nc(NC(=O)c3ccccn3)sc2c1`, the Potency was 0.163 µM (active).

As for `O=C(O)c1ccc(NC(=O)c2cccc(NC(=O)c3cccs3)c2)cc1`, the Potency is 5.8 µM (active).

With `COc1ccc(-c2cccc(C(=O)Nc3cccc(C(=O)O)c3)c2)cc1`, the Potency was 13 µM (active).

In the case of `COc1ccc2nc(NC(=O)c3ccc(S(=O)(=O)N4CCCC(C)C4)cc3)sc2c1` (stereo not given), the Potency result was “inactive”.

Consider `CN=c1scc(-c2ccccc2F)n1/N=C/c1ccc[nH]1`, for which the Potency is 0.0163 µM (active).

Consider `Cc1ccccc1C(=O)Nc1cccc(C(=O)Nc2ccccc2C(=O)O)c1`, for which the Potency was 16.3 µM (active).

`O=C(O)c1cccc(NC(=O)c2ccccc2NC(=O)c2ccco2)c1`: the Potency is 20.6 µM (active).

Take `Cc1ccc(C(=O)Nc2ccc(C(=O)O)cc2)cc1S(=O)(=O)NCc1ccccc1`: the Potency result is “inactive”.

As to `COc1ccc2nc(NC(=O)c3cccs3)sc2c1`, the Potency is 13 µM (active).

Regarding `O=C(O)c1ccc(NC(=O)c2ccccc2NC(=O)c2cccc(Br)c2)cc1`, the Potency is 7.3 µM (active).

Consider `Cn1c(N/N=C/c2cc3ccccc3nc2Cl)nc2ccccc21`, for which the Potency was 0.0231 µM (active).

Regarding `O=C(Cc1ccc(Cl)cc1)Nc1cccc(C(=O)Nc2ccccc2C(=O)O)c1`, the Potency is 25.9 µM (active).

For `Cc1cccc(C(=O)Nc2ccc(-c3nc4ccccc4s3)cc2Cl)c1`, the Potency was 18.3 µM (active).

Regarding `Cc1c(NC(=O)C(C)(C)C)cccc1-c1nc2ccccc2s1`, the Potency is 1.46 µM (active).

On to `COc1cc(OC)cc(C(=O)Nc2ccccc2-c2nc3ccccc3s2)c1`, for which the Potency result was “inactive”.

Take `CCc1noc(C)c1C(=O)Nc1nc2ccc(OC)cc2s1`: the Potency is 13 µM (active).

For the molecule `COc1ccc2nc(NC(=O)c3ccccc3C(=O)O)sc2c1`, the Potency was 6.51 µM (active).

With `COc1cccc(-c2nc3ccccc3s2)c1`, the Potency is 0.517 µM (active).

For `Nc1ccc2nc(-c3ccc(O)cc3)sc2c1`, the Potency was 0.146 µM (active).

For `Cc1c(C)c2ccc(OCC(=O)Nc3ccccn3)c(C)c2oc1=O`, the Potency was 0.0041 µM (active).

Consider `Cc1cccc(C(=O)Nc2ccccc2C(=O)Nc2ccc(C(=O)O)cc2)c1`, for which the Potency was 5.8 µM (active).

As to `O=C(O)c1cccc(NC(=O)c2ccc(Cl)c(S(=O)(=O)N3CCCCCC3)c2)c1`, the Potency is 2.91 µM (active).

In the case of `Nc1cccc(-c2nc3ccc(N)cc3s2)c1`, the Potency was 0.146 µM (active).

Turning to `O=C(O)c1ccc(NC(=O)c2cc(S(=O)(=O)N3CCCCC3)c(Cl)cc2Cl)cc1`, the Potency entry is “inactive”.

With `O=C(Nc1ccccc1C(=O)O)c1cccc(NC(=O)c2ccc(Br)o2)c1`, the Potency is 10.3 µM (active).

Turning to `O=C(Cc1ccccc1)Nc1ccc(C(=O)Nc2ccccc2C(=O)O)cc1`, the Potency was 9.19 µM (active).
